PubChem BioAssay (NCATS)
Inconclusive results are not listed. Values without a mark were called inactive. Active and inactive are the calls of the source. The call rests on the fitted dose curve; in most records, active means well fitted inhibition curve with a large enough effect; inconclusive means small, poorly fitted or top-dose-only effect; inactive means no such curve, though single readings can be large or run the other way. Starred links: 1 amine or outer side, 2 acyl side, 3 side chain; linkers in the order of their positions; H or OH if unused. Positions of bridges follow the written chain, without caps; N, C: chain ends. Non-standard residues stand in square brackets, D forms with d. Residues, ends and D or L forms follow the SMILES beside them. ξ: configuration not given here. *: point of attachment. X3 = C[C@@H](Oc1ccc([C@H](N[*:1])C(=O)[*:2])cc1)[C@]1(/C=C\C(=O)[*:3])CO1; d(aIle) = CC[C@H](C)[C@@H](N)C(=O)O; X2 = CC(C)[C@@H](O)C(C)C(=O)*; ξNMeF = CNC(Cc1ccccc1)C(=O)O; ξT = CC(O)C(N)C(=O)O; ξS = NC(CO)C(=O)O

assay: qHTS for ATAD5 Antagonist screened against the NCATS CANVASS Library (AID 1347370); settings: HEK293T-ATAD5-luc, 5-FUrd stimulated, luminescence, 16 h; series mostly up to 46.1 µM; activity change, negative = inhibition: at the top concentration; further: nearly all actives have a fitted effect of over 65% in size
Description: Natural products and their derivatives continue to be wellsprings of nascent therapeutic potential. However, many laboratories have limited resources for biological evaluation, leaving their previously isolated or synthesized compounds largely or completely untested. To address this issue, the Canvass library of natural products was assembled (https://tripod.nih.gov/canvass), in collaboration with academic and industry researchers, for quantitative high-throughput screening (qHTS) across a diverse set of cell-based and biochemical assays. The pure (>85% purity by liquid chromatography/mass spectrometry [LC/MS]) Canvass library of 346 natural products were submitted by 45 academic laboratories and companies around the world. We collected pure natural products to circumvent deconvolution and structure elucidation due to time and resource limitations. The library was formatted into 1536-well plates and evaluated in 50 qHTS (in an 11-pnt concentration series) bioassays with broad scope of disease-relevant mechanisms. The resulting data set from 50 different assays was then systematically analyzed to identify overall trends and specific natural products with interesting biological activities. Reported herein are the results of each individual qHTS and their corresponding assay protocol. Human ATAD5 is a biomarker for identifying gentoxic compounds because ATAD5 protein levels increase post-transcriptionally in response to DNA damage. A cell-based assay is used to detect DNA damage inducers and genotoxic compounds as well. The assay is based upon a luciferase reporter gene under control of ATAD5 that has been stably integrated into HEK 293T cells. Luminescence intensity is proportional to ATAD5 expression. National Center for Advancing Translational Sciences (NCATS), Rockville, MD National Institute of Health (NIH), Bethesda, Maryland
ATAD5 Agonist assay protocol: 1. In a 1536 well, tissue culture treated white solid bottom plates (Greiner Bio-One North America), 5 uL of HEK293T-ATAD5 cell solution (2000 cells / well) was dispensed using the Multidrop Combi dispenser (Thermo Fisher Scientific). 2. The assay plates were incubated for 5hr at 37C, 5% CO2 to allow the cells to acclimate and attach. 3. Compounds were pin transferred (~23 nL volume) to the assay plates via Wako Pin-tool (Wako Automation, Richmond VA) equipped with a 1536 pin head. The compounds were transferred to columns 5-48 resulting in a final concentration ranging from 0.16 nM to 103 uM. DMSO was pin transferred to columns 1-4 as controls. The compound / control transfer was followed by the addition of either 1 uL of culture medium (columns 1 and 3) or 10 uM final concentration of 5-Fluorouridine (5-FUrd; column 2, 4-48), a known stabilizer of ATAD5. 4. The assay plates were further incubated in the dark at 37C, 5% CO2 for 16hr. 5. To measure cell viability, 1uL of CellTiter-Fluor (Promega) reagent was then added to the assay plates (column 1-48, rows 1-32). The assay plates were incubated in the dark for 1hr at 37C, 5% CO2. 6. A first readout of fluorescence signal was acquired via the ViewLux (PerkinElmer) plate reader using filter sets for AFC (380-400nmEx/505Em) and 1 second exposure setting. 7. To measure ATAD5 activation, 4uL of Amplite Luciferase reagent (AAT Bioquest) was then added to the assay plates (column 1-48, rows 1-32). The assay plates were further incubated in the dark at room temperature for 30min. 8.#A second readout of luminescence signal was acquired via the ViewLux plate reader using a clear emission filter, 10 second exposure setting.
On the % scale 0 is the no-effect control and ±100 the full control effect; potency means the concentration at half of the fitted maximal effect.

Compound	Potency	activity change, negative = inhibition
CO[C@H]1[C@H](O[C@H]2CC[C@]3(C=O)[C@H]4CC[C@]5(C)[C@@H](C6=CC(=O)OC6)CC[C@]5(O)[C@@H]4CC[C@]3(O)C2)O[C@H](C)[C@H](O)[C@@H]1OC	0.132 µM (active)	
CC[C@H]1CN2CCc3c([nH]c4cccc(OC)c34)[C@@H]2C[C@@H]1/C(=C\OC)C(=O)OC		-31%
C[C@]12CC(O)C3[C@@H](CCC4C[C@@H](O)CC[C@@]43CO)[C@@]1(O)CC[C@@H]2C1=CC(=O)OC1 (stereo partly drawn)		-21.2%
C[C@]12CCC3[C@@H](CC[C@@H]4C[C@@H](O)CC[C@]34CO)[C@@]1(O)CC[C@@H]2C1=CC(=O)OC1 (stereo partly drawn)	4.17 µM (active)	
CO[C@H]([C@@H](C)[C@H]1O[C@]1(C)C[C@H](C)/C=C/C=C(\C)[C@H]1O[C@@H](CC(=O)O)CC[C@@H]1C)[C@@H](C)O		14.9%
CCCC[C@@H](C)/C=C1/CN2CCC[C@H]2[C@@](C)(O)[C@@H]1O		48.2%
CO[C@@]12c3c(C)cc(O)c4c(=O)occ(c34)C(=O)[C@@H]1[C@]13COC(=O)c4c(O)cc(C)c(c41)C(=O)[C@H]2[C@@H]3OC(C)=O		9%
C/C=C(\C)C(=O)O[C@@H]1[C@@H](O)[C@@H]2O[C@H]3[C@H](O[C@@H](CCCCC)CCCCCCC(=O)CCC(=O)OC[C@@H](O2)[C@H]1OC(=O)/C=C/c1ccccc1)O[C@H](C)[C@H](OC(C)=O)[C@@H]3O		-30.3%
CCCCC1CC[C@H]2CCCC(CCC)N12 (stereo partly drawn)		2.39%
CC[C@@H]1CN2CCC3(Nc4cccc(OC)c4C3=O)[C@@H]2C[C@@H]1/C(=C\OC)C(=O)OC (stereo partly drawn)		-8.95%
C/C=C1/CN2C3CC1C1=CCC(=O)N4c5ccccc5[C@@]3(C[C@@H]2C2=C[C@H]3C5CC6N(CC[C@@]67c6ccccc6N(C2=O)[C@@H]37)C/C5=C/C)[C@H]14 (stereo partly drawn)	14.8 µM (active)	
C=CC(C)(C)[C@@]12C[C@H]3C(=O)N/C(=C\c4cnc[nH]4)C(=O)N3[C@@H]1Nc1ccccc12		-17.9%
CO[C@@H](/C=C/CC/C=C/C(=O)O)[C@@H](O)[C@H](C)/C=C(\C)[C@H](O)[C@H](C)C(=O)CCCC1CC(=O)NC(=O)C1		10.4%
C/C(=C\[C@H](C)C(=O)C[C@H](O)CC1CC(=O)NC(=O)C1)[C@@H]1OC(=O)/C=C/CC/C=C/C=C/[C@@H]1C	0.105 µM (active)	
O[C@H]1C=C[C@@]23CCN(Cc4cc5c(cc42)OCO5)[C@@H]3C1		-3.05%
COC1=C(C2=C(OC)C(=O)c3cc4c(c(O)c3C2=O)C(=O)O[C@H](C)C4)C(=O)c2c(cc3c(c2O)C(=O)O[C@H](C)C3)C1=O		-4.5% [at 15.4 µM]
C[N+](C)(C)CCc1c[nH]c2ccccc12		-12%
CCCC[C@@H]1CC[C@H]2CCCC(CCCO)N12 (stereo partly drawn)		13.9%
c1ccc2nc3c(cc2c1)[nH]c1ccccc13		22.6%
CC[C@H](C)[C@H]1NC(=O)[C@@H](NC(=O)C(C)[C@H](O)C(C)C)[C@@H](C)OC(=O)C2COC(=O)CNC(=O)/C=C\[C@]3(CO3)[C@@H](C)Oc3ccc(cc3)[C@H](NC1=O)C(=O)N(C)C(Cc1ccccc1)C(=O)NC(C(C)O)C(=O)N2 (stereo partly drawn) (X2-T[d(aIle)][X3][ξNMeF][ξT][ξS]; ester 1-C; linker 3-6 via G)		-3.12% [at 27.5 µM]
C=CC(C)(C)[C@@]12C[C@H]3C(=O)N/C(=C/c4cnc[nH]4)C(=O)N3[C@@H]1Nc1ccccc12		2.67%
C1=C2CCCN[C@H]2C2CC1[C@H]1CCCCN1C2 (stereo partly drawn)		21%
C=C[C@H]1CN2CCc3c([nH]c4cccc(OC)c34)[C@@H]2C[C@@H]1/C(=C\OC)C(=O)OC		1.33%
C=C[C@]12C=CCN3CC[C@@]4(c5ccccc5NC(=O)[C@@H]4C1)[C@@H]32		-27.6%
C=C(C)[C@H]1C(=O)c2c3c(cc4c5c(n1c24)[C@@]1(C)[C@@H](CC[C@H]2[C@](C)(/C=C/C=C(\C)C(=O)O)[C@@H](O)CC[C@@]21C)C5)C1=CC(C)(C)OC(C)(C)[C@H]1[C@@H]3O	16.6 µM (active)	
CCC(=O)N[C@@H](C[C@H](C)C(Cl)(Cl)Cl)C(=O)N1C(=O)C=C(OC)[C@@H]1C[C@H](C)C(Cl)Cl		-15.4%
CO[C@H]1C[C@H](O[C@H]2[C@@H](O)C[C@H](O[C@H]3CC[C@]4(C=O)[C@H]5CC[C@]6(C)C(C7=CC(=O)OC7)CC[C@]6(O)[C@@H]5CC[C@]4(O)C3)O[C@@H]2C)O[C@H](C)[C@H]1O[C@H]1C[C@@H](OC)[C@@H](O[C@@H]2O[C@H](CO)[C@@H](O)[C@H](O)[C@H]2O)[C@@H](C)O1 (stereo partly drawn)	0.66 µM (active)	
C[C@]12CC(O)C3[C@@H](CC[C@@H]4C[C@@H](O)CC[C@]34CO)[C@@]1(O)CC[C@@H]2C1=CC(=O)OC1 (stereo partly drawn)	13.2 µM (active)	
